# Data published in PubChem BioAssay (Tox21).
# Inconclusive results are not listed. Calls of active or inactive are those of the source. Calls follow the shape of the dose curve; as a rule, active = well fitted cell-killing curve with a large enough effect in the repeat runs; inconclusive = weak or mixed curves, or effect the other way; inactive = flat fitted curve, though single readings scatter.
# Test: qHTS assay to identify small molecule antagonists of the androgen receptor (AR) signaling pathway using the MDA cell line - cell viability counter screen (AID 743041; also: nearly all actives have a fitted effect of over 45% in size)
# Details: MDA-kb2 viability, CellTiter-Fluor, 16 h, cells co-treated with R1881 androgen agonist; series mostly up to 70.3 µM; viability change, negative = cytotoxic: at the top concentration
# Source text: National Center for Advancing Translational Sciences [NCATS]
# NIH Chemical Genomics Center [NCGC]
# U.S. Environmental Protection Agency [EPA]
# National Institutes of Environmental Health Sciences [NIEHS]
# National Toxicology Program [NTP]
# U.S. Food and Drug Administration [FDA]
# Androgen receptor (AR), a nuclear hormone receptor, plays a critical role in AR-dependent prostate cancer and other androgen related diseases. Endocrine disrupting chemicals (EDCs) and their interactions with steroid hormone receptors like AR may cause disruption of normal endocrine function as well as interfere with metabolic homeostasis, reproduction, developmental and behavioral functions. To identify the compounds that inhibit AR signaling, MDA-kb2 AR-luc cell line (from ATCC, deposited by Wilson et al.) was used to screen the Tox21 10K compound library. MDA-kb2 AR-luc cell line is human breast carcinoma cell line that was stably transfected with a luciferase reporter gene under control of the MMTV promoter containing response elements for both androgen receptor (AR) and glucocorticoid receptor (GR). The cytotoxicity of the Tox21 compound library against the MDA-kb2 AR-luc cell line was tested in parallel by measuring the cell viability using CellTiter-Fluor assay (Promega, Madison, WI) in the same wells.
# Tox21 Assay Protocol Summary:
# MDA-kb2 AR-luc cells were dispensed at 3,000 cells/4 uL/well of culture medium into white wall/solid-bottom 1536-well plates using a Multidrop Combi (ThermoFisher Scientific, Waltham, MA) dispenser. After the assay plates were incubated at a 37C and 0% CO2 for 5 hr, 23 nL of compounds dissolved in DMSO, positive controls or DMSO only was transferred to the assay plate by a Pintool station (Kalypsys, San Diego, CA), followed by addition of 1 uL of agonist (R1881) in culture medium using a Bioraptr Flying Reagent Dispenser (FRD) workstation (Beckman Coulter, Indianapolis, IN, USA). The plates were incubated at a 37C and 0% CO2 for 16 h. After 15.5 h incubation, 1uL of CellTiter-Fluor reagent (Promega) was added using a Bioraptr FRD to each plate for measuring cytotoxicity. The fluorescence intensity was quantified on a ViewLux plate reader (PerkinElmer, Shelton, CT) following 30 min incubation at 37C and 0% CO2.
# % is scaled to controls: 0 for no effect and ±100 for the full control effect; potency is read from the fitted curve at half-maximal effect.
SMILES,"viability change, negative = cytotoxic",Potency
O=C(Cl)c1ccc([N+](=O)[O-])cc1,-1.6% (inactive),–
NCCCN(CCO)CCO,18.6% (inactive),–
CCN(CC)C(C)CN1c2ccccc2Sc2ccccc21 (stereo not given),2.18% [at 32.5 µM] (inactive),–
CN(C)CCCNCCCN,1.57% (inactive),–
Cc1ccc(C(=O)C(C)CN2CCCCC2)cc1 (stereo not given),–,inactive
Cc1ccc(O)c([C@H](CCN(C(C)C)C(C)C)c2ccccc2)c1,-11.1% (inactive),–
Oc1ccc(Cc2ccccc2)cc1,0.914% (inactive),–
CCCCCCCCN(C)C,3.64% (inactive),–
c1ccc(CNCc2ccccc2)cc1,10.1% (inactive),–
CC(C)(C)c1cc(CCC(=O)OCC(COC(=O)CCc2cc(C(C)(C)C)c(O)c(C(C)(C)C)c2)(COC(=O)CCc2cc(C(C)(C)C)c(O)c(C(C)(C)C)c2)COC(=O)CCc2cc(C(C)(C)C)c(O)c(C(C)(C)C)c2)cc(C(C)(C)C)c1O,-1.26% [at 32.5 µM] (inactive),–
CCCCCCCCCC(=O)OCC,5.17% (inactive),–
CC(=O)N(O)CCCCCNC(=O)CCC(=O)N(O)CCCCCNC(=O)CCC(=O)N(O)CCCCCN,8.48% [at 32.5 µM] (inactive),–
CC/C(=C\C(=N/O)C(N)=O)C(C)[N+](=O)[O-] (stereo not given),6.36% (inactive),–
O=C(/C=C/c1ccc(O)c(O)c1)O[C@@H]1C[C@](O)(C(=O)O)C[C@@H](O)[C@H]1O,-1.51% [at 95 µM] (inactive),–
NC(=S)N/N=C/c1cccnc1,3.1% (inactive),–
COC(=O)C(C)=O,2.16% [at 95 µM] (inactive),–
O=C(O)COC(=O)Cc1ccccc1Nc1c(Cl)cccc1Cl,9.34% [at 32.5 µM] (inactive),–
CC(C)NCC(O)COc1ccc(CC(N)=O)cc1 (stereo not given),5.12% (inactive),–
CCN(CC)C(C)=O,0.426% [at 95 µM] (inactive),–
O=C(C(=O)c1ccc(Br)cc1)c1ccc(Br)cc1,4.96% [at 32.5 µM] (inactive),–

SMILES,"viability change, negative = cytotoxic",Potency
CC1=CC(=O)/C(=C(/C)O)C(=O)O1,10.6% (inactive),–
CCCCCOC(=O)c1ccc(O)cc1,-11.3% [at 95 µM] (inactive),–
COCCCCCCCCOCCC[Si](C)(O[Si](C)(C)C)O[Si](C)(C)C,–,21.7 µM (active)
CN1CCC[C@@H]1c1cccnc1,-0.524% (inactive),–
COC(=O)CSc1cc(N=c2sc(=O)n3n2CCCC3)c(F)cc1Cl,6.78% (inactive),–
CC(O)C1CCCCC1 (stereo not given),1.1% (inactive),–
Nc1cnn([C@@H]2O[C@H](CO)[C@@H](O)[C@H]2O)c(=O)n1,1.84% (inactive),–
N#Cc1c(F)cccc1F,2.44% (inactive),–
CCCCCCCCCCCCC(=O)O,9.7% [at 95 µM] (inactive),–
CN(C)CCCOc1nn(Cc2ccccc2)c2ccccc12,3.29% [at 32.5 µM] (inactive),–
CCCCCCCCC(CO)CCCCCC (stereo not given),1.51% (inactive),–
CC(C)CC=O,2.66% (inactive),–
Cn1c(N)nc2nc[nH]c2c1=O,-1.15% (inactive),–
O=C=NC1CCC(CC2CCC(N=C=O)CC2)CC1 (stereo not given),–,6.86 µM (active)
CCCCCCCCCCCCCCCC(=O)OC/C=C(C)/C=C/C=C(C)/C=C/C1=C(C)CCCC1(C)C,–,inactive
N=C(N=C(N)N)N1CCOCC1,-0.86% [at 32.5 µM] (inactive),–
O=C(Nc1ccccc1)OCC(CN1CCCCC1)OC(=O)Nc1ccccc1 (stereo not given),-3.33% [at 32.5 µM] (inactive),–
CCCCCCc1ccc(N)cc1,10.7% (inactive),–
CCOC(=O)C1=C(C)NC(C)=C(C(=O)OC)C1c1cccc([N+](=O)[O-])c1 (stereo not given),-21% (inactive),–
CC(C)c1ccccc1C(C)C,-2.28% (inactive),–
